Bioassay records: PubChem, National Center for Advancing Translational Sciences (NCATS)
In the library only some 21% were active in any assay of this set; here they are far more common.
Pf growth 96h – P. falciparum growth inhibition at 96 hour, primary screen for plastid delayed-death inhibitors. P. falciparum luciferase reporter growth, 96 h. Potency, µM (highest dose often 28.7 µM), for the others: top-dose activity change, negative = inhibition, actives largely listed as inhibitors. hit rate 6.9% among 320,000. AID 504834; also: potency is read from the fitted curve at half-maximal effect; % is scaled to controls: 0 for no effect and ±100 for the full control effect
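Luminescence readout: decreased luciferase signal marks inhibited growth of reporter-expressing P. falciparum in infected red cells (2% hematocrit, 0.05% parasitemia final), exposed to compound two generations (96 h, 37 C, 5% CO2).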
Pf growth 48h – inhibits P. falciparum growth in the first generation, 48 h. P. falciparum luciferase growth in erythrocytes, 48 h. Potency, µM (highest dose often 28.7 µM), without a hit: at the top dose activity change, negative = inhibition, hits mostly inhibitors. hit rate 5.9% among 310,000; also: potency is read from the fitted curve at half-maximal effect; % is scaled to controls: 0 for no effect and ±100 for the full control effect
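First compound was added to culture medium, then infected red cells at 0.1% parasitemia and 2% hematocrit (final). After incubation at 37 C under 5% CO2, luciferase detection reagent was dispensed and light output recorded.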
Cycloheximide cs – counter-screen hit for Shiga toxin inhibitors, cycloheximide; cell reporter, cycloheximide protein synthesis inhibition counterscreen; max response, %; hit rate 12% among 300,000; in the data active = max response mostly above about 13%, no sharp cut-off; inactive = mostly below about 14%; also: read at 38.3 µM for the half of the compounds with a filed dose; 0% is about no effect
Shiga inhibitor – inhibitors of Shiga toxin in Vero cells; Vero cells, Shiga toxin protein synthesis inhibition reporter; inhibition, % at 38.7 µM; hit rate 9.2% among 290,000; AID 2315; in the data active = inhibition mostly above about 28%, no sharp cut-off; inactive = mostly below about 43%; also: 0% is about no effect
NS1 inh – inhibitors of influenza NS1 protein function. hit rate 0.4% among 270,000. Potency, µM (titrated, usually from 46.1 µM), inactives show at the top dose activity, positive = more growth. AID 2326; calls by dose curve; also: potency is read from the fitted curve at half-maximal effect; actives are rising curves; nearly all actives have a fitted effect of over 50% in size
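In this qHTS, NS1 from influenza A is expressed in budding yeast, where it slows growth. Cells are switched from glucose to 2% galactose medium (pH 6.0, -URA), treated with compound, and growth recovery is read at OD600.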
* hit, by the source's call; ? = inconclusive; . = no result shown; + = active, no number; [ ] = dose if it differs, or a comment. Unless noted, calls follow the shape of the dose curve; as a rule, active = well fitted inhibition curve with a large enough effect; inconclusive = small, poorly fitted or top-dose-only effect, or another doubt; inactive = no such curve, though single readings can be large or run the other way.

SMILES	Pf growth 96h	Pf growth 48h	Cycloheximide cs	Shiga inhibitor	NS1 inh
O=C1NC(=O)[C@]2(Cc3ccccc3N3CCN(c4ccccc4)CC32)C(=O)N1c1ccccc1 (stereo partly specified)	-5%	?	25*	76*	0%
Cc1ccc(NC(=O)Nc2cccs2)c(Cl)c1	224%	84%	57*	107*	-23%
COc1ccc(C(=O)Nc2ccc(C(=O)N3CCC(C)CC3)cc2)cc1OC	2.6µM*	?	-3	30	-4%
CS(=O)(=O)c1ccc(SCC(=O)NC2CCS(=O)(=O)C2)c([N+](=O)[O-])c1 (stereo unspecified)	31%	1%	3	2	.
CCOC(=O)c1cc(C)n(Cc2ccccc2)c1C	6.6µM*	3.3µM*	25	37	-46%
Cc1ccc(S(=O)(=O)N2CCOCC2)cc1NC(=O)COC(=O)c1ccccc1OCc1c(C)noc1C	-20%	-15%	-1	-3	-11%
O=C(COC(=O)c1n[nH]c(=O)c2ccccc12)Nc1ccccc1	15%	2%	.	.	.
O=C(Nc1ccc(F)cc1)Nc1cc(S(=O)(=O)N2CCOCC2)ccc1N1CCCC1	87%[5.75 µM]	3%	-1	-6	.
Cc1cccc(C(=O)OCC(=O)NC(=O)c2ccccc2)c1O	-4%	35%	.	.	.
O=C(COc1ccccc1F)NNC(=O)Cc1ccc(S(=O)(=O)N2CCOCC2)s1	-11%	-2%	.	.	.
COc1cccc(CNC(=O)CCC2CCCN(c3cc(C)nc(N)n3)C2)c1 (stereo unspecified)	-8%	?	-1	15	-4%
COc1ccc(S(=O)(=O)NCC2CCCN(CC(C)(C)C)C2)cc1 (stereo unspecified)	?	?	6	-4	4%
Cc1cccc(NC(=O)c2ccc(-c3ccccc3[N+](=O)[O-])o2)c1	34%	0%	31*	61*	2%
CCOc1ccc(NC(=S)NC(=O)c2cnn(CC)c2)c([N+](=O)[O-])c1	?	?	1	-8	-8%
COc1ccc(NC(=O)CCC2COc3ccccc3O2)c(OC)c1 (stereo unspecified)	2%[5.75 µM]	-6%	-1	19	-6%
CCN1CCc2c(sc(NC(=O)c3ccc(S(=O)(=O)N4CCOCC4)cc3)c2C(=O)OC)C1	.	?	-5	29	-2%
Cc1ccc(C(=O)Cn2nnc(-c3cccs3)n2)cc1	93%	65%	32*	79*	-5%
CCOc1ccc(NC(=O)CSc2nc3ccsc3c(=O)n2CCC(=O)O)cc1	42%	22%	-2	28	-2%
CC(C)C[C@H](NC(=O)[C@H](CC(C)C)NC(=O)[C@H](Cc1ccccc1)NC(=O)[C@@H](N)CO)C(=O)N[C@@H](CCCNC(=N)N)C(=O)N[C@@H](CC(N)=O)C(=O)N1CCC[C@H]1C(=O)N[C@@H](CC(N)=O)C(=O)N[C@@H](CC(=O)O)C(=O)N[C@@H](CCCCN)C(=O)N[C@@H](Cc1ccc(O)cc1)C(=O)N[C@@H](CCC(=O)O)C(=O)N1CCC[C@H]1C(=O)N[C@@H](Cc1ccccc1)C(=O)O	.	.	8	-5	.
O=c1c2ccccc2nc2ccc(N3CCOCC3)nn12	?	102%	28*	52*	4%
COc1ccc(-n2nc(C(=O)NCC(=O)NCCc3ccc(OC)c(OC)c3)c3ccccc3c2=O)cc1	-19%	?	1	19	-4%
NS(=O)(=O)c1ccc(CCNC(=O)c2cc([N+](=O)[O-])ccc2N2CCOCC2)cc1	-5%	8%	.	.	.
O=C(c1ccc(Cl)cc1)N1CCOc2ccccc21	0%	-12%	6	6	-4%
Cc1ccc(C(=O)Nc2ccncc2)c(C)c1	?	-23%	8.9*	18	-37%
CCOC(=O)NC(=O)/C(C=Nc1ccc(Cl)c(Cl)c1Cl)=C(\C)O	-3%	3%	-1	-2	6%
SMILES	Pf growth 96h	Pf growth 48h	Cycloheximide cs	Shiga inhibitor	NS1 inh
CCCCCOc1ccc(OC(=O)c2ccncc2)cc1	93%	10%	-4	9	-9%
COC(=O)c1ccc(CN2C(=O)NC3(CCC(C)CC3)C2=O)cc1 (stereo unspecified)	-1%	-4%	53*	120*	.
COc1cccc(C(=O)N2c3ccccc3Sc3ccccc32)c1	102%	10µM*	-2	13	-15%
COC(=O)c1ccc2c(=O)[nH]c(CN3c4ccccc4CC3C)nc2c1 (stereo unspecified)	3.3µM*	?	-2	-7	?
CCOC(=O)c1c(C)[nH]c(C)c1S(=O)(=O)N(C)CC(=O)N(C)Cc1ccccc1	?	-23%	5	-3	6%
CC(C(=O)NN)c1ccc([N+](=O)[O-])cc1 (stereo unspecified)	31%	4%	-2	-12	4%
C=C(C)CSc1cc(C)nc2c(-c3ccccc3)c(C)nn12	10µM*	6.6µM*	36*	34	-6%
COc1ccc2c(c1)[nH]c1c(=O)n(Cc3ccco3)cnc12	42%	26%	13*	39	4%
CCC(C)C(NC(=O)C1CCC(C)CC1)C(=O)NCCc1ccc(S(N)(=O)=O)cc1 (stereo unspecified)	-25%	-21%	1	-1	9%
CC(OC(=O)CSc1ccc([N+](=O)[O-])cc1)C(=O)NCc1ccccc1 (stereo unspecified)	1%	2%	.	.	.
CC(=O)Cn1ncc(N(C)Cc2ccccc2)c(Cl)c1=O	92%	97%	48*	64*	6%
Cc1ccc2[nH]cc(C(=O)NCc3cccs3)c(=O)c2c1	-5%	?	10	-5	6%[9.22 µM]
O=C(COC(=O)CCS(=O)(=O)c1ccc(Cl)cc1)NCCc1ccccc1	28%	4%	-3	-2	-14%
Cc1cc(CNCc2cn(C)nc2-c2ccc(Oc3ccccc3)cc2)on1	12µM*	?	17*	12	-6%
CC(C)(C)CN1C(N)=NC[C@H]1Cc1ccc(O)cc1	4.7µM*	?	-3	2	0%
O=C(O)CC(NC(=O)c1cccc([N+](=O)[O-])c1)c1ccc2c(c1)OCO2 (stereo unspecified)	?	20%	-1	-4	.
CCn1nc(C)c(CN2CCc3c([nH]c4ccccc34)C2c2ccc(F)c(OC)c2)c1C (stereo unspecified)	?	2.6µM*	16*	19	-7%
COC(=O)C1=C(C)NC(C)=C(C(=O)OC)C1c1ccccc1OCc1c(C)no[n+]1[O-]	6%	12µM*	-2	11	-10%
Cc1[nH]c2ccc(C(=O)NCCCN3CCOCC3)cc2c1C	?	13%	2	-6	24%
CCC(=O)Nc1cc(C(=O)OCC(=O)c2ccccc2)ccc1C	261%	229%	53*	+	-7%
COc1ccc(Cc2nc(-c3ccc(-n4cccc4)cc3)no2)cc1OC	?	-16%	14	14	-32%
COc1cccc(N(C(=O)Cn2nnc3ccccc32)C(C(=O)NCc2ccco2)c2cccnc2)c1 (stereo unspecified)	.	8.3µM*	-4	-8	5%
Cc1csc(NC(=O)CSc2nnc(-c3ccoc3C)o2)n1	134%	-9%	41*	70*	9%
O=C(CSc1nnc(C2CC2)n1CC1CCCO1)Nc1ccccc1Cl (stereo unspecified)	25%	16%	1	9	-4%
CC(C)Oc1ccc(S(=O)(=O)N2CCOCC2)cc1NC(=O)CN1C(=O)NC2(CCCC2)C1=O	-26%	?	-2	-23	6%
COc1ccc(O)c(C(=O)c2cc(C#N)c(=O)n(Cc3ccccc3)c2)c1	?	-4%	13	27	.
Cc1csc(=O)n1CC(=O)OCc1cccc2ccccc12	2%	8%	45*	79*	-11%
N/C(=N\OC(=O)N1CCOCC1)c1ccccc1	8.3µM*	6.6µM*	23*	32	13%
